# Only some compounds are listed: those with a hit (about 3.5% of all), similar ones and a draw of the others.
# GPR151 activ: activators of human GPR151, primary screen, cell-based, PathHunter beta-arrestin, luminescence | G-protein coupled receptor 151 (Homo sapiens), Q8TDV0 | PathHunter beta-arrestin GPR151 cells | activation, % at 11.2 µM | 1% of 650,000 active | AID 1508602, 2020; in the data active means activation above about 4.9%;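 further: 0% = median of compound wells and 100% = cells with positive control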
# FBW7 activator: FBW7 E3 ligase activators, primary screen, biochemical, AlphaScreen, human; normalized activity (activation), % at 26.1 µM; F-box/WD repeat-containing protein 7 (Homo sapiens), Q969H0; AlphaScreen FBW7–phospho-cyclin E peptide binding, activator screen; 0.13% of 650,000 active; in the data active means normalized activity above about 1.9%;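 further: purified mutant Fbw7 with reduced substrate affinity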
# MITF primary: MITF inhibitors, primary screen, biochemical, AlphaScreen, human; inhibition, % at 2.6 µM; AID 1259374, 2018; Microphthalmia-associated transcription factor (Homo sapiens), O75030; AlphaScreen MITF homodimerization, bead proximity signal; 0.91% of 650,000 active; in the data active means inhibition above about 50%;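 further: 0% = vehicle wells with protein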
# Target sequence (O75030 whole entry, looked up): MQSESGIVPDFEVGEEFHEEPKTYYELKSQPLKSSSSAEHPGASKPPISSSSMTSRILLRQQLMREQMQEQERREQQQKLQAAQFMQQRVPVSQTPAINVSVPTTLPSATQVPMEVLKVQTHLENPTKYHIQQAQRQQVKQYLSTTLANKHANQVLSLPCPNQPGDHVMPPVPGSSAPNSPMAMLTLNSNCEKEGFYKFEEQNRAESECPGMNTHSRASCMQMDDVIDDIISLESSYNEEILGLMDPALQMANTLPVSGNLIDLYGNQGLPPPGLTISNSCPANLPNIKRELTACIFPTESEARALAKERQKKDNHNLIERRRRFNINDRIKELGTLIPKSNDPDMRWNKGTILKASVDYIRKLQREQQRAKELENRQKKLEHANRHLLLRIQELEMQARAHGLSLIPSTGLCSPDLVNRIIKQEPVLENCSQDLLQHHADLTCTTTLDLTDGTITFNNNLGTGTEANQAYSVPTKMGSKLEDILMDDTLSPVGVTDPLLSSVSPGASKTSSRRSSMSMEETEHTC
# TEAD-YAP inh: TEAD-YAP interaction inhibition, primary screen, TEAD-YAP interaction inhibitor project, luminescence, HEK-TIYL cells; 1.4% of 640,000 active; TEAD-Gal4/YAP UAS-luciferase luminescence; AID 1259422, 2018; inhibition, % at 9.12 µM; in the data active means inhibition above about 32%;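 further: 0% = median of test compound wells and 100% = reference inhibitor wells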
# * = called active by the depositor; . = not tested or not shown; ! = not active in a repeat.
SMILES,GPR151 activ,FBW7 activator,MITF primary,TEAD-YAP inh
O=C(O)CCC(=O)Nc1ccc(Br)cc1F,3,0,-3,1
CCN(CC)C(=O)C1CCCN1S(=O)(=O)c1cccc2nsnc12 (centres undefined),2,0,11,-1
Cc1cccc2sc(NC(=O)CSc3nnnn3-c3ccccc3)nc12,-2,2.0*,16,9
CC(C)(C)C(=O)/C=C(/N)c1ccccn1,0,0,-15,-7
O=C(c1ccc2c(c1)CCO2)N1CCC2(CC1)OCc1cc(Cl)ccc1O2,1,0,15,37*
Cc1cccc(NC(=O)Cc2nn(C)c(=O)c3ccccc23)c1,1,0,7,45*
CCC(=O)Nc1ccc2oc(-c3ccccc3F)nc2c1,-2,0,7,39*
COc1cccc(C(=O)N2CC(=O)Nc3ccccc32)c1,-1,0,-14,42*
C/C(N)=C(/C#N)C(=O)COC(=O)c1cc2c(C)nn(-c3ccccc3)c2s1,1,0,-3,3
Cc1c(C(=O)Nc2cccc(Cl)c2)sc2ncn(Cc3cccc(F)c3)c(=O)c12,-1,0,3,5
NS(=O)(=O)c1ccc2c(c1)C1C=CCC1C(C(=O)O)N2 (centres undefined),-1,0,72*,5
CCCCOC(=O)Nc1nnc(Cc2ccc([N+](=O)[O-])cc2)s1,2,0,-4,-11
O=[N+]([O-])c1ccc(Br)c2ccncc12,4,0,19,62*
Cc1ccc(CCNC(=O)C(NS(=O)(=O)c2cccc3nsnc23)C(C)C)cc1 (centres undefined),0,0,-2,-9
CC1CCC2(CC1)NC(=O)N(CCS(=O)(=O)Oc1ccc3ccccc3c1)C2=O (centres undefined),-1,0,-6,5
O=C(/C=C/c1cccc(F)c1F)NCC1CCC2(CCN(Cc3ccncc3)CC2)O1 (centres undefined),1,0,5,-8
COc1ccc(NC2=CC(=O)CCC2)cc1,-1,0,4,8
Oc1ccc(CCNc2nc(Nc3ccc4ncccc4c3)nc3nc[nH]c23)cc1,0,0,11,45*
CCOc1ccc(NC(=O)Cn2ncc3c(=O)oc4ccccc4c32)cc1,1,0,-1,-1
COc1ccc(/C=C2/C(=O)ON=C2c2ccccc2)cc1OC,2,-1,65*,-26
COc1ccccc1N1C(=O)NC(=O)/C(=C\c2ccc(O)c(O)c2)C1=O,-1,0,56*,-3
O=C(CSc1ccc(Sc2ccc(SCC(=O)NC3CC3)cc2)cc1)NC1CC1,1,1,11,34*
Cn1nc(CC(=O)Nc2ccc(Oc3ccccc3)cc2)c2ccccc2c1=O,3,0,5,40*
Cc1oc(-c2ccc(Cl)cc2)nc1CN1CCCC(C(=O)NCCN2CCCC2)C1 (centres undefined),1,0,6,-8
COc1cc(OC)c(C(=O)Nc2nccs2)cc1OC,0,0,4,32
SMILES,GPR151 activ,FBW7 activator,MITF primary,TEAD-YAP inh
COCCNc1c(-c2ccc(C)cc2)c(=O)c1=O,3,0,-3,-2
Cn1cc(-c2cc(-c3ccccc3)nn2-c2ccccc2)c2ccccc21,-1,0,7,-10
O=C(c1cc(=O)[nH]c(=O)[nH]1)N(Cc1cccc(OCC2CCCCO2)c1)C1CC1 (centres undefined),0,0,1,3
O=S(=O)(NCc1ccncc1)c1ccc(Cl)c(Cl)c1,2,0,8,36*
CCc1ccc(NC(=O)CN2CCOCC2)cc1,1,0,7,-26
Cc1cc(-c2cn[nH]c2)c(F)cc1NC(=O)C1COc2ccccc2O1 (centres undefined),-1,0,11,-7
COc1ccc(Cl)cc1C(=O)Nc1ccc2oc(-c3ccc(C(C)(C)C)cc3)nc2c1,0,0,8,38*
CC(=O)N(/N=C1\Sc2ccccc2C1=O)c1ccccc1Cl,-2,0,9,91*
COc1ccc(CC(=O)N2CCC3(CC2)OCc2ccccc2O3)cc1OC,0,1,7,55*
COc1cc(Nc2nccn3c(-c4ccc(F)c(Cl)c4)cnc23)cc(OC)c1OC,-1,-1,22,53*
CCC(CO)Nc1ccc2ncc(-c3cncc(OC)c3)n2n1 (centres undefined),0,0,6,54*
C#CCn1c(=NC(=O)c2cc(C)no2)sc2cc(OC)c(OC)cc21,-1,0,21,0
CCN(CC)CCCNCC(=O)Nc1nc(C)cs1,-5,0,15,95*
COc1ccc(C(=O)/C=C/Nc2ccc(Br)cc2)cc1OC,-1,0,3,-15
O=c1cnn([C@@H]2O[C@H](CO)[C@@H](O)[C@H]2O)c(=O)[nH]1,1,0,-2,48*
COc1ccc(/C=N/NC(=O)c2ccc(=O)n(C)c2)cc1,-1,0,-6,-2
CCCCC/C=C/C=C1/C=CC(=O)[C@@H]1C/C=C\CCCC(=O)O,1,.,26,.
CC(=O)NC(c1ccc(N(C)C)cc1)c1ccc2cccnc2c1O (centres undefined),-1,-2,59*,82*
CC(C)Nc1ncnc2c1c(-c1ccccc1)cn2-c1cccc(Cl)c1,-2,0,-11,-37
COc1ccc(CN2C[C@@H]3C[C@@H](c4ccccc4C)N4CCC[C@@]34C2=O)cc1,-2,0,4,-6
CC(C)CCN1CCNC(=O)C1CC(=O)N(C)Cc1nccs1 (centres undefined),1,0,5,-2
COc1ccc(C(=O)C[n+]2cccc3cc(OC)ccc32)cc1,0,0,-5,53*
CCOC(=O)C1CCCN(CCC(=O)Nc2cccc(Cl)c2)C1 (centres undefined),1,0,-5,6
COc1cc(Nc2cc(C)nc(NCc3ccc4c(c3)OCO4)n2)cc(OC)c1OC,4,1,16,43*
COc1cccc(/C=N/NC(=O)c2cccc(Br)c2)c1O,0,-1,20,64*
COc1ccc(CN2CCCC2)c(OC)c1,1,0,26,8
CC(C)C(C(=O)OCC(=O)c1ccc([N+](=O)[O-])cc1)N1C(=O)C2C3C=CC(C3)C2C1=O (centres undefined),0,0,8,7
COc1cc(NC(=O)c2cc(-c3cccs3)on2)cc(OC)c1OC,0,0,-5,36*
COCCn1c(C)cc(C(=O)CSc2nnc(C)s2)c1C,-6,0,-2,70*
